# The campaign covered roughly 150,000 compounds. About 540 (0.36%) showed an effect of 50% or more. Many of the other results were omitted from the sample, so strong results are more common in it than they were.
# System: Plasmodium falciparum
# Assay: Primary screen in NF54 nanoGlo assay, in single point, at 2uM, 72h; a lower Z score goes with more inhibition
# Format: functional, Erythrocyte
# Conditions: timepoint 72 hour
SMILES,% Inhibition,Z score
CCOc1cccc(CN2CCC(C)(c3noc(C4CCOCC4)n3)CC2)c1,-13%,1.51
Cn1ncc2c1CCCN(c1nccn3nc(C(F)(F)F)cc13)C2,-10%,1.44
O=C(Nc1ccc(C2(c3ccc(NC(=O)c4ccc(F)cc4)cc3)c3ccccc3C(=O)c3ccccc32)cc1)c1ccc(F)cc1,77%,-2.85
O=C(c1ccccc1F)N1CCN(C(=O)c2nnn3c2CO[C@H](c2ccc(Cl)cc2)C3)CC1,-24%,2.19
CCOc1ccc(Nc2c3ccccc3nc3ccccc23)cc1,81%,-10.53
O=C(Nc1[nH]c(=O)ncc1F)c1coc(-c2ccccc2)n1,80%,-14.59
CCC1CCC(C(=O)NCC(=O)N2CCn3cncc3C2)CC1 (centres undefined),-22%,2.8
Cc1cccc(-n2c(=O)[nH]c3nc(N4CCCC4)ncc3c2=O)c1C,-4%,0.62
Cc1cnccc1NCCNCc1cccc(O)c1Cl,88%,-13.09
CCC(C)CS(=O)(=O)NC(C)C1CC1 (centres undefined),-4%,0.39
COc1cc(Br)c(NC(=O)N(C)CC(C)C)cc1OC,-13%,1.89
CN(Cc1cn(C)nn1)CC1CCOCC1,-11%,2.06
Cc1cccc2c(-c3cc(N)nc(N)n3)c[nH]c12,85%,-9.19
CCN(Cc1csc(C)n1)C[C@H]1CCCCO1,2%,-0.27
OCCN(CCO)c1ccc2ccccc2c1,7%,-0.86
CC(C)Cn1c(CC2(CC(=O)NC3CCOCC3)CCCC2)nc2cccnc21,-12%,1.81
COc1ccc(-c2cn3cc(-c4ccccc4)c4c3n2CCCC4)cc1,-8%,1.46
CCN(CCN(C)C)C(=O)c1cccc(-c2ncccc2C)c1,-6%,0.81
CCc1cc(C(=O)N2CCN(C/C=C/c3ccccc3)CC2)cc(=O)[nH]1,0%,0.04
COc1nc(N[C@H]2CCCN(C)C2)ncc1F,3%,-0.5
Cc1nc2cc(NC(=O)[C@@]3(C)CCCN(C(=O)c4ccccc4)C3)ccc2o1,55%,-8.5
Cc1cc(N2CC(OCc3ccccc3)C2)nc(Nc2cccc(O)c2)n1,91%,-12.9
COc1ccc(-c2cc3n(n2)C[C@@](C)(C(=O)NCc2ccccc2OC)N(c2cc(C)cc(C)c2)C3=O)cc1,9%,-1.43
CC[n+]1ccc(-c2ncc(-c3ccc(C(C)(C)C)cc3)o2)cc1,66%,-12.84

SMILES,% Inhibition,Z score
C[C@H](N)c1ccc(Nc2ncc3cc(-c4ccncc4)ccc3n2)cc1,85%,-9.36
Cn1ccc(NS(=O)(=O)c2cccc3c2N=S=N3)n1,-1%,0.06
Cn1cc(Cl)cc1C(=O)N1CCN(Cc2ccccc2F)C(=O)C1,-2%,0.24
O=C(c1ccc(O)cc1)N1CCN(Cc2ccccn2)[C@@H]2CS(=O)(=O)C[C@@H]21,3%,-0.42
CN(C)CCN(Cc1ccsc1)C(=O)c1cc2cc(F)ccc2[nH]1,-5%,0.68
CCOc1c(Br)cc(Cl)cc1NCC(=O)NC(=O)NCC(C)C,-7%,1.36
CC[C@H](Oc1ccccc1C)c1nnc(C2(c3ccccc3)CC2)o1,-15%,1.76
COc1ccc(F)cc1S(=O)(=O)N1CC2(C[C@H](CC(=O)NCC3CC3)CO2)C1,-2%,0.34
c1ccc2c(C(c3c[nH]c4ccccc34)c3c[nH]c4ccccc34)c[nH]c2c1,-27%,3.19
O=C(Nc1nncs1)c1cccc(C(=O)Nc2nncs2)n1,77%,-14.68
Cc1n[nH]c(C)c1CCCN(C)C(=O)c1cn2cccnc2n1,4%,-0.72
Cc1n[nH]c(C)c1S(=O)(=O)Nc1cccc2cccnc12,-2%,0.25
CCCN1C(=O)c2ccccc2N2C(=O)CC[C@@]12C(=O)Nc1cccc(NC(C)=O)c1,8%,-1.31
CCc1nnc(CNC(=O)C(=O)c2ccco2)o1,-5%,0.65
COc1ccc(Cl)cc1[C@H](C)NCc1nncn1C1CC1,-13%,2.01
O=C(O)[C@H]1CCCN(C2CCN(Cc3ccccc3)CC2)C1,-13%,1.5
COCC(=O)Nc1cc(C2CC2)nn1-c1nc(C)cc(=O)[nH]1,4%,-0.78
CN(c1ccc2c(c1)CCO2)S(C)(=O)=O,13%,-1.53
CC(=O)c1cccc(NC(=O)N2CCC3(CCC3)C2)c1,-6%,1.19
O=C(NCCN1CCOCC1)c1c[nH]c2ccc(Cl)cc2c1=O,1%,-0.13
CCC(CC)C(=O)N(Cc1ccc(-c2ccc(Cl)cc2)o1)[C@H]1CCS(=O)(=O)C1,-7%,0.86
O=C(CCC1CCCCC1)NC1CCN(c2cn[nH]c(=O)c2)CC1,-10%,1.05
Cc1nccn1CC(=O)N[C@@H](C)C1=CCCCC1,3%,-0.38
